The campaign covered roughly 390,000 compounds. About 4,000 (1%) were called active. Inconclusive results (about 7%) are left out. The call rests on the fitted dose curve; in most records, active means well fitted inhibition curve with a large enough effect; inconclusive means small, poorly fitted or top-dose-only effect, or another doubt; inactive means no such curve, though single readings can be large or run the other way. The full list was thinned out, with actives kept by preference.

This note sets out measurements from PubChem BioAssay AID588590 (National Center for Advancing Translational Sciences (NCATS), 2011).
Potency means the concentration at half of the fitted maximal effect.

DNA polymerase iota (Homo sapiens), sequence (Q9UNA4 whole entry, looked up): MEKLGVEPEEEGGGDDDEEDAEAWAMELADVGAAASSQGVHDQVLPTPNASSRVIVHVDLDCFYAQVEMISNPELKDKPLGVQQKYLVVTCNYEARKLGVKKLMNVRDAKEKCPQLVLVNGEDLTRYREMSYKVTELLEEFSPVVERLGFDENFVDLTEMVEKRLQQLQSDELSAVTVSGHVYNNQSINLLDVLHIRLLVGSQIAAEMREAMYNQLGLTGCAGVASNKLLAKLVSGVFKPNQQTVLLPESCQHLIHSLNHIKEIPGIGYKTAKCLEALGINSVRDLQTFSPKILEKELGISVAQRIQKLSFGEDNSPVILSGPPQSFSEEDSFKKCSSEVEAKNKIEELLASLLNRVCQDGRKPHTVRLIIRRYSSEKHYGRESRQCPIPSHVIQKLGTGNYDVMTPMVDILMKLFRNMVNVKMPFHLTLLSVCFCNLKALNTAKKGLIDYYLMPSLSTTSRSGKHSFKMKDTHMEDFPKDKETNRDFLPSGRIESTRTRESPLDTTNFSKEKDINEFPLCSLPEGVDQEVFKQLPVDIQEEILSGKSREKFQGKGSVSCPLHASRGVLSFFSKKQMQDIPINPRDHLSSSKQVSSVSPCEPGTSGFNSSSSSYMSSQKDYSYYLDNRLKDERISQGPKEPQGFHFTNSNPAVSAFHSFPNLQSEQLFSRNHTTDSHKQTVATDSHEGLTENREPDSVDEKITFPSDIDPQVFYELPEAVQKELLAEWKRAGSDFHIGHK

The target of the assay is DNA polymerase iota (Homo sapiens) (UniProt Q9UNA4). Nature of the assay: qHTS for Inhibitors of Polymerase Iota. As to conditions: Pol iota fluorescent replication assay, 10 min; series mostly up to 115 µM; activity, negative = inhibition: at the top concentration. An excerpt:
DNA polymerases, such as Pol iota, are specifically involved in DNA repair. Pol iota specifically plays an important role in translesion synthesis, where the normal high-fidelity DNA polymerases cannot proceed and DNA synthesis stalls. […] Thus, while pol eta's (and most likely iota's) normal function is to protect humans against the deleterious consequences of DNA damage, under certain conditions they can have deleterious effects on human health. As a consequence, we propose to utilize a high throughput replication assay to identify small molecule inhibitors of pol iota.
In a collaboration between the National Institute of Child Health & Human Development (NICHD) and NIH Chemical Genomics Center, a high-throughput, fluorescent screen was developed to screen the NIH Molecular Libraries Small Molecule Repository (MLSMR). This screen is used to identify inhibitors of pol iota.
NIH Chemical Genomics Center [NCGC]
NIH Molecular Libraries Probe Centers Network [MLPCN]
Assay Submitter (PI): Roger Woodgate, NICHD)
Three microliters of reagents (buffer in column 3 and 4 as negative control and 10 nM Pol iota in columns 1, 2, and 5-48) will be dispensed into 1,536-well black solid-bottomed plate. Compounds (23 nL) will be transferred via Kalypsys pin tool equipped with 1536-pin array. The plates will then be incubated for 15 min at room temperature, and 1 µL substrate (50 nM final concentration) will be added to start the reaction and kinetically read twice at 0 min and 10 min on the Viewlux reader.
Consider `O=c1c2ccccc2nc(/C=C/c2ccco2)n1-c1ccccc1O`, for which the Potency is 44.7 µM (active).

`O=C1c2ccccc2NC(c2ccccc2O)N1NS(=O)(=O)c1ccccc1` (stereo not drawn): the “activity, negative = inhibition” value is 34.4% (inactive).

Turning to `CC(=O)NBr`, the “activity, negative = inhibition” value was -4.33% [at 58.9 µM] (inactive).

Turning to `N#Cc1c(Cl)c(Cl)c(Cl)c(C#N)c1Cl`, the Potency was 1.58 µM (active).

On to `O=C(Oc1ccc2c(c1)CCC2)N1CCOCC1`, for which the “activity, negative = inhibition” value was 35.3% (inactive).

On to `CCOCCCNC(=O)c1c(NC(=O)c2nc(SC)ncc2Cl)sc2c1CCCC2`, for which the “activity, negative = inhibition” value is 17.5% (inactive).

`O=S(=O)(Nc1ccc2[nH]ncc2c1)c1ccccc1Cl`: the “activity, negative = inhibition” value is 37.5% (inactive).

With `O=C(O)/C=C/c1ccc2c(c1)OCO2`, the “activity, negative = inhibition” value is -23.3% (inactive).

Turning to `CCOC(=O)c1ccc(N2C(=O)c3[nH]nc(-c4ccccc4)c3C2c2ccc(C(C)C)cc2)cc1` (stereo not drawn), the “activity, negative = inhibition” value is 31.9% (inactive).

`O=[N+]([O-])c1ccc(Cl)c(Cl)c1`: the “activity, negative = inhibition” value was 1.03% (inactive).

For the compound `Cc1cc(/C=C2/C(=O)NC(=O)N(Cc3ccco3)C2=O)c(C)n1-c1ccc(C(=O)O)cc1`, the Potency is 14.1 µM (active).

As for `CCCCOP(=O)(c1ccc(N(C)C)cc1)C(O)c1cc(OC)ccc1OC` (stereo not drawn), the “activity, negative = inhibition” value was 59.2% (inactive).

As for `CCN(CC)C(=O)Oc1ccc(Br)cc1C(=O)Nc1ccc(F)c(Cl)c1`, the “activity, negative = inhibition” value is 100% (inactive).

For the compound `CO[C@H]1[C@@H](O)[C@@H](C)O[C@H](O[C@H]2[C@H](Oc3cccc4c(O)c5c(=O)oc6ccc(C)c7c(=O)oc(c34)c5c67)O[C@H](C)[C@H](O)[C@@H]2O)[C@@H]1O`, the Potency is 20 µM (active).

As to `CC(C)(C)c1ccc(CN2C(=O)CN=C(c3ccccc3)c3ccccc32)cc1`, the “activity, negative = inhibition” value was -3.92% (inactive).

Take `CNCC[C@H](Oc1ccc(C(F)(F)F)cc1)c1ccccc1`: the “activity, negative = inhibition” value was -5.09% [at 58.9 µM] (inactive).

As for `O=C1NC(=O)N(Cc2ccco2)C(=O)/C1=C\c1cccn1CCOc1ccccc1`, the Potency was 22.4 µM (active).

Take `CC1=NNC(=O)C1Cc1c(Cl)cccc1Cl` (stereo not drawn): the “activity, negative = inhibition” value is 59.1% (inactive).

Consider `O=C(CN1CCCC1=O)NCCc1ccccc1`, for which the “activity, negative = inhibition” value was -3.26% (inactive).

`CCOC(=O)C(NS(=O)(=O)c1ccc(C)cc1)(C(F)(F)F)P(=O)(OCC(C)C)OCC(C)C` (stereo not drawn): the “activity, negative = inhibition” value was 34.1% (inactive).

In the case of `O=c1[nH]c(=S)[nH]c(O)c1/C=C1\C=Nc2ccccc21`, the “activity, negative = inhibition” value was 60.1% (inactive).

Consider `Cn1c(=O)oc2cc(S(=O)(=O)N3CCC(C(=O)Nc4ccc(OC(F)(F)F)cc4)CC3)ccc21`, for which the “activity, negative = inhibition” value is 49.5% (inactive).

Turning to `O=C1C=C(NS(=O)(=O)c2ccccc2)C(=O)c2ccccc21`, the “activity, negative = inhibition” value is 37.4% (inactive).

In the case of `S=C(Nc1ccc(Br)cc1Cl)N1CCC2(CC1)OCCO2`, the “activity, negative = inhibition” value is 56.3% (inactive).

As for `O=C(C1CCN(S(=O)(=O)c2ccc(Br)s2)CC1)N1CCN(c2ccccc2)CC1`, the Potency entry is “inactive”.

Take `O=C1CC(=O)N(Cc2ccccc2)C(=O)N1CCCCCCN1C(=O)CC(=O)N(Cc2ccccc2)C1=O`: the Potency is 17.8 µM (active).

On to `CC(=O)c1ccc(OC(=O)N2CCOCC2)cc1`, for which the “activity, negative = inhibition” value is 57.7% (inactive).

Consider `COc1ccc(N2C(=O)/C(=C/c3ccco3)C(=O)NC2=S)cc1`, for which the Potency was 4.47 µM (active).
